This is one part of a sample in which hits are shown more often than they occur.
Glioma ERSR ind: inducers of ER stress response in human glioma cells | U87-MG GRP78 promoter luciferase reporter, 16 h | 420,000 compounds, 0.02% hits | Potency, µM, for the others: at the highest dose activation, hits mostly activators; further: series mostly up to about 76 µM; % of control where 0% means no effect; nearly all actives have a fitted effect of over 35% in size
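Stably transfected U87-MG glioma cells carrying a GRP78-based luciferase sensor; 16 h compound incubation. Luminescence end-point read 10 min after Bright-Glo addition at room temperature.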
VDR inhibitor: blocks the human vitamin D receptor; VDR-SRC2-3 peptide fluorescence polarization, 2 h; 400,000 compounds, 0.93% hits; P11473; Potency, µM, for the others: max response, negative = inhibition, most hits filed as inhibitors; further: on the % scale 0 is the no-effect control and ±100 the full control effect
Target sequence (P11473 whole entry, looked up): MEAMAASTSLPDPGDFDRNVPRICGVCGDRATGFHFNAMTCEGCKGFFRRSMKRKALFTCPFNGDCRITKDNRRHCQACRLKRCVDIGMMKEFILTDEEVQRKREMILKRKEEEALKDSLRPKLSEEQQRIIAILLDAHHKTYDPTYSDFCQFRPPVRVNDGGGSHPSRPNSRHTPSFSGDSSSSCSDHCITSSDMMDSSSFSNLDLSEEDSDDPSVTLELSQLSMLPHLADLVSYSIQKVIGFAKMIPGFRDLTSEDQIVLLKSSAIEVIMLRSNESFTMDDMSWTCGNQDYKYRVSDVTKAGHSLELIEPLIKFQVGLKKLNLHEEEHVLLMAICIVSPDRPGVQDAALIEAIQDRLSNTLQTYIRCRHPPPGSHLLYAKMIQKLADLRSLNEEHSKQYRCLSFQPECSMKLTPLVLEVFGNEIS
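After 23 nl compound addition and a short centrifugation, plates sat for 2 hours at ambient temperature; polarization of fluorescence then indicated loss of VDR binding to peptide SRC2-3.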
G9a block: blocks human histone lysine methyltransferase G9a. G9a H3K9 monomethylation, AlphaScreen, 2 h. Potency, µM (highest dose often 102 µM), without a hit: at the highest dose activity, negative = inhibition, most hits filed as inhibitors. 350,000 compounds, 8.8% hits; further: on the % scale 0 is the no-effect control and ±100 the full control effect; nearly all actives have a fitted effect of over 75% in size
Target sequence (Q96KQ7 913-1193 limits assumed): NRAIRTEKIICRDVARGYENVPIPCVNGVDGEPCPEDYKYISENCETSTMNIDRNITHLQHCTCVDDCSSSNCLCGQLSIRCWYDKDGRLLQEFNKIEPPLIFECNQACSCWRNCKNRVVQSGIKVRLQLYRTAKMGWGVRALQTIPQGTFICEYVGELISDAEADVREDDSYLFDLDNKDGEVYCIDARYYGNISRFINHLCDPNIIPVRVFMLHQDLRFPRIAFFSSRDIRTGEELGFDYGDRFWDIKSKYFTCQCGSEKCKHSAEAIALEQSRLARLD
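AlphaScreen read-out: biotin-H3K9 peptide (500 nM) methylation by 20 nM enzyme with 20 uM SAM, 2 h at room temperature after 15 min compound preincubation; anti-monomethyl H3K9 antibody plus donor/acceptor beads, 10 min dark.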
Sfp PPTase inh: inhibitors of Bacillus subtilis Sfp phosphopantetheinyl transferase | Q9F4F7 | Biochemical Sfp PPTase activity, qHTS | Potency, µM, without a hit: largest response in the series, negative = inhibition, most hits filed as inhibitors | 310,000 compounds, 3.5% hits;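 further: the enzyme is Sfp with the accession as filed and its product quenches rhodamine fluorescence; 0% = enzyme reaction without inhibitor and -100% = no enzyme wells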
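Compounds were incubated with enzyme (final 15 nM) for 15 min at room temperature before substrate addition started the reaction. Fluorescence at 525 nm excitation, 598 nm emission was recorded immediately and after 30 minutes.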
ALOX12 inh: blocks human arachidonate 12S-lipoxygenase | 580,000 compounds, 1.1% hits | Potency, µM (titrated, usually from 108 µM), inactives show at the top dose activity change, negative = inhibition, usual class: inhibitors | purified 12hLO, xylenol orange hydroperoxide absorbance; further: on the % scale 0 is the no-effect control and ±100 the full control effect
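Hydroperoxide product was detected by ferrous iron/xylenol orange as the 573 to 405 nm absorbance ratio. Arachidonic acid at 40 uM (final) was turned over for 30 min at room temperature by 150 nM human 12hLO, pH 7.0 Hepes buffer, after 15 min compound preincubation.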
* hit, by the source's call; i = inactive; u = inconclusive; x = no result given; ! = not active in a repeat; [ ] = another dose, or the depositor's remark. The call rests on the fitted dose curve; in most records, active means well fitted curve in the direction sought with a large enough effect; inconclusive means small, poorly fitted or top-dose-only effect, or another doubt; inactive means no such curve, though single readings can be large; an effect the other way counts as inactive or inconclusive. Potency means the concentration at half of the fitted maximal effect.

SMILES	Glioma ERSR ind	VDR inhibitor	G9a block	Sfp PPTase inh	ALOX12 inh
CCOc1ccccc1NC(=S)N1CCN(c2ccc(OC)cc2)CC1	-4%	-5%	u	11%	u
Cc1c(NC(=O)CN2CCN(c3ccccc3)CC2)c(=O)n(-c2ccccc2)n1C	-2%	20%	-7%	11%	0%
CC(C)CN(C(=O)COC(=O)c1ccccn1)c1c(N)n(Cc2ccccc2)c(=O)[nH]c1=O	-1%	-8%	45µM*	x	-19%
CCN(CC)CCOC(=O)C1(C2CCCCC2)CCCCC1	-5%	-14%	34µM*!	8%	-23%
CC12CCC(=O)N1C(C(=O)Nc1nc3ccc(Cl)cc3s1)CS2 (configuration not stated)	4%	-3%	45µM*	x	u
Cc1ccc(Cl)cc1NC(=S)NCCSc1ccc(Cl)cc1	x	x	x	x	35µM*
CC1CC(C)(C)NC(=S)N1CCC(=O)N1CCN(c2ccccc2)CC1 (configuration not stated)	0%	-20%	40µM*	-3%	u
O=C(COc1ccc(C(=O)c2ccccc2)cc1)NCc1ccccc1CN1CCCC1	x	x	x	x	-24%
CC(C)Oc1ccc(-c2cc(C(=O)NCCN3CCOCC3)c3ccccc3n2)cc1	7%	6%	-8%[0.501 µM]	79µM*	0%
COc1ccc(C(=O)CSc2nnc(CNc3ccc(F)cc3)o2)cc1	-3%	-2%	-2%[59 µM]	15%	0%
Cc1cccc(NC(=O)c2ccccc2NC(=O)c2ccco2)c1	5%	-5%	40µM*	u	i
O=C1c2ccccc2C(=O)C1c1ccnc2ccccc12	-6%	-3%	-12%[59 µM]	15%	-4%
Cc1cccc(OCCSC(C)C(=O)NC(C)(C)C)c1 (configuration not stated)	x	x	x	x	4%
O=C1CC(c2ccco2)CC(O)=C1C=NCCO (configuration not stated)	-6%	12%	79µM*	u	0%
CCCn1c2ccccc2c2nnc(SCc3ccc(F)cc3)nc21	x	x	x	x	-17%
O=C(CCC(=O)OCc1ccc(Br)cc1)Nc1ccc2c(c1)oc1ccccc12	x	x	x	x	11%
Cc1[nH]c(=O)[nH]c(=O)c1Sc1ccccc1[N+](=O)[O-]	-4%	-9%	56µM*	11%	-1%
c1ccc(CN2CCC(N3CCN(Cc4ccc5c(c4)OCO5)CC3)CC2)cc1	-1%	-7%	-9%[59 µM]	0%	-10%
N#Cc1ccc(-n2nnc3ccccc3c2=O)c([N+](=O)[O-])c1	-4%	2%	x	x	139%
COc1ccc(CC2(C)OC(c3ccc([N+](=O)[O-])cc3)=NN2C(C)=O)cc1 (configuration not stated)	-4%	4%	11µM*	-8%	56%
CCCCCC(=O)Nc1nc(C)c(-c2csc(Nc3cc(OC)ccc3OC)n2)s1	-1%	-28%	7.1µM*	9%	u
CCOc1ccc2nc(SCC(=O)NC(=O)NCc3ccco3)sc2c1	5%	-4%	u	0%	16%
COc1ccc(-n2c(Cc3cccn3C)nnc2SCC(=O)NCc2ccco2)cc1	-4%	-16%	u	-18%	228%
CN(C)c1ccc(N/C=C/C(=O)c2ccc(F)cc2)cc1	-2%	u	2.5µM*	u	x
COCCNC(=O)COC(=O)CSCc1nc2ccccc2s1	-2%	-14%	79µM*	14%	0%
SMILES	Glioma ERSR ind	VDR inhibitor	G9a block	Sfp PPTase inh	ALOX12 inh
CCc1c(C)sc(NC(=O)c2ccncc2)c1C#N	x	x	x	x	0%
Clc1ccc(-c2csc(-c3cccnc3)n2)s1	8%	-17%	40µM*	-13%	124%
O=C(O)c1cccc(N2C(=O)c3cccc4cccc(c34)C2=O)c1	-3%	-12%	11%	12%	2%
CCOC(=O)c1sc(=S)n(C)c1NC(=O)c1ccc(OC)cc1	-4%	50µM*	-107%[12.7 µM]	13µM*	0%
O=C1NNC(c2ccccc2)=N/C1=C\c1ccco1	-4%	-12%	x	35µM*	u
CCCn1c(=O)c2sc(N3CCC(C)CC3)nc2n(CC(=O)Nc2cc(Cl)ccc2C)c1=O	x	x	x	x	-15%
NC(=O)c1ccc(NC(=O)Cn2nc(-c3cccs3)c3ccccc3c2=O)cc1	x	x	x	x	4%
Cc1ccc(/C=N/NC(=O)C(=O)N/N=C/c2ccc(C)o2)o1	-6%	8%	-10%	-5%	-7%
COc1cc(NC(=O)c2c(-n3cnnn3)sc(C)c2C)cc(OC)c1	x	x	x	x	13%
CC(=O)Nc1ccc(Br)c2ccccc12	-5%	-8%	-1%	1%	-6%
O=C(Nc1cccc(-c2nc3ccccc3s2)c1)[C@@H]1CCCN1C(=O)c1cccs1	x	x	x	x	40µM*
CCc1ccc2c(c1)[C@]1(C(=O)N2)[C@@H]2C(=O)N(Cc3ccccc3)C(=O)[C@@H]2[C@@H]2CCCN21	2%	-13%	71µM*	-7%	u
Cc1c(C)n(-c2ccc(Cl)cc2)c2ncn(CC(=O)NC(C)c3ccccc3)c(=O)c12 (configuration not stated)	x	x	x	x	25µM*
Cc1ccccc1OCC(=O)Nc1cc(S(=O)(=O)N2CCOCC2)ccc1N1CCCC1	-2%	-10%	-8%[12.7 µM]	x	15%
CN1CCN(C2(CNC(=O)COc3ccc4ccc(=O)oc4c3)CCCCC2)CC1	x	x	x	x	7%
Cc1cc(N(CCO)CCO)nc(-n2nc(C)cc2C)n1	-2%	-13%	40µM*	0%	-9%
Cc1ccc(C2c3cccn3CCN2S(=O)(=O)c2ccc([N+](=O)[O-])cc2)cc1 (configuration not stated)	-3%	-3%	14µM*	x	-28%
CC/C=C\CCCCCO	x	x	x	x	7%
CC(C)(C)C(=O)Nc1cccc(NC(=O)c2cc(F)c(Cl)cc2Cl)c1	x	x	x	x	5%
Cc1nn(C)c(C(=O)NC(=S)Nc2ccc([N+](=O)[O-])cc2)c1Cl	3%	12%	x	32µM*	u
Oc1ccc(/C=N/n2c(-c3ccccc3)n[nH]c2=S)cc1	-3%	-3%	-1%[0.501 µM]	-2%	-55%
CC(c1nc(N)nc(N(C)C)n1)N(C)CCOc1ccc(Cl)cc1 (configuration not stated)	x	x	x	x	17%
CCN(CC)CCNC(=O)c1ccc(NC(=O)c2ccc(Cl)c(S(=O)(=O)N3CCCCCC3)c2)cc1	-7%	3%	x	50µM*	u
COc1ccccc1-n1c(-c2cccnc2)n[nH]c1=S	-4%	5%	3.2µM*	50µM*	u
CCOc1ccc(-c2cc(C(=O)NCCCN(C)C)c3ccccc3n2)cc1	x	x	x	x	-30%
COc1ccccc1OCCn1cc(/C=N/NC(N)=S)c2ccccc21	-3%	6%	12%[59 µM]	-8%	u
Cc1cc(C)n2nc(N(Cc3ccccc3)S(=O)(=O)c3ccccc3)nc2n1	x	x	x	x	13%
CCNS(=O)(=O)c1cccc(C(=O)Nc2cccc3ncccc23)c1	x	x	x	x	30%
CCOc1ccccc1-c1nnc(SCC(=O)Nc2ccc3c(c2)OC2(CCCCC2)O3)o1	x	x	x	x	-7%
